S2 tox: reduces viability in counter-screen for ATXN expression inhibitors. S2 cells (HEK-293 line with an ATXN2-luciferase reporter) viability, CellTiter-Fluor protease fluorescence, 24 h. Potency, µM (top dose mostly 56.7 µM), actives largely listed as cytotoxic. 400,000 tested, 0.49% active. AID 651635; also: nearly all actives have a fitted effect of over 40% in size
HepG2 tox: kills HepG2 cells in TGF-b inhibitor counter-screen | 410,000 tested, 0.76% active | HepG2 CAGA-GFP viability, ATP luminescence, 18 h | Potency, µM (top dose mostly 46.1 µM), for the others: at the top dose activity change, negative = cytotoxicity, actives largely listed as cytotoxic
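HepG2 CAGA-GFP cells (1000/well, DMEM with 1% FBS) received compound, then TGF-beta at 500 pg/mL final, and were incubated 18 hours at 37 degrees C. Viability was read by CellTiter-Glo luminescence. Media-only wells were set as complete cell-killing and DMSO as no toxicity.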
RORg inh: inhibitors of mouse ROR gamma transcriptional activity | P51450 | Drosophila S2 Gal4-RORgamma UAS-luciferase reporter, 20 h | Potency, µM (top dose mostly 53.6 µM), for the others: top-dose activity change, negative = inhibition, most hits filed as inhibitors | 310,000 tested, 5.4% active; also: % is scaled to controls: 0 for no effect and ±100 for the full control effect; nearly all actives have a fitted effect of over 60% in size
Target sequence (P51450 whole entry, looked up, the tested form may be a part): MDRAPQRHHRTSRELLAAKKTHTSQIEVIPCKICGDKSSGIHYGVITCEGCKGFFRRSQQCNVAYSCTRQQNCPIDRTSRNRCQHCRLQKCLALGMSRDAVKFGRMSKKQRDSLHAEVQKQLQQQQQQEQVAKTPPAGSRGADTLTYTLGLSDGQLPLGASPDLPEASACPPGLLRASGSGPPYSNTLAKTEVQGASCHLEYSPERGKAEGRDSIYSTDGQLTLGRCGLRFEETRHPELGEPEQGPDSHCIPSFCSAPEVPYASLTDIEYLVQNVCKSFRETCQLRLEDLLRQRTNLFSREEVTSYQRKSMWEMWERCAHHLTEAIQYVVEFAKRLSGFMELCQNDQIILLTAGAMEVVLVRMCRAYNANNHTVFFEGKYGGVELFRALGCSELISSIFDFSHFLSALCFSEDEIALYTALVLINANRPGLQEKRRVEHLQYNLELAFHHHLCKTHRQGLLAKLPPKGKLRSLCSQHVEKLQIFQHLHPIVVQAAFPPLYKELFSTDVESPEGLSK
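Drosophila S2 cells stably expressing Gal4-DBD/mouse RORγ fusion under metallothionein promoter plus UAS-luciferase; compound 1 h, then 700 uM CuSO4 induction for 20 h at ambient temperature; inhibition read as reduced luminescence.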
Gal4-VP16 FLuc: counter-screen for ROR gamma inhibitors: Gal4-VP16 reporter; Potency, µM (titrated, usually from 53.6 µM), inactives show top-dose activity, negative = inhibition, hits mostly inhibitors; Drosophila S2 Gal4-VP16 UAS-luciferase, luminescence, 20 h; 310,000 tested, 3.5% active;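 also: Gal4-VP16 expression switched on by copper sulfate through the metallothionein promoter; % is scaled to controls: 0 for no effect and ±100 for the full control effect; nearly all actives have a fitted effect of over 50% in size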
ATXN2 expr inh: reduces ATXN2 reporter expression in HEK-293 cells. HEK-293 ATXN2-luciferase reporter, luminescence, 24 h. Potency, µM (titrated, usually from 57 µM), without a hit: at the highest dose activity change, negative = inhibition, most hits filed as inhibitors. 360,000 tested, 0.72% active. AID 1745845; also: % is scaled to controls: 0 for no effect and ±100 for the full control effect; nearly all actives have a fitted effect of over 55% in size
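ATXN2-luciferase reporter cells (luciferase flanked by upstream and downstream ATXN2 gene portions) were treated 24 h at 37 °C with compounds at up to 57 uM. SteadyGlo luminescence gave expression; GF-AFC fluorescence gave viability.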
TGFb inhibitor: blocks TGF-b signaling; 410,000 tested, 1.2% active; Potency, µM (series often up to 46.1 µM), for inactives: top-dose activity, negative = inhibition, actives largely listed as inhibitors; AID 588855; HepG2 CAGA-GFP TGF-b/SMAD3 reporter, GFP fluorescence, 18 h; TGF-beta stimulated, 500 pg/mL final; also: % is scaled to controls: 0 for no effect and ±100 for the full control effect; nearly all actives have a fitted effect of over 65% in size
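Read-out: total well GFP (ex488/em500-530) summed from mean per-cell fluorescence. Cells: HEPG2 CAGA-GFP, 1% FBS DMEM, 18 h at 37 degrees C with 500 pg/mL final TGF-beta. Unstimulated wells served as the full-inhibition control; stimulated DMSO wells = 0%.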
Numbers without * were called inactive; i = inactive; ? = inconclusive; . = no result shown; [ ] = another dose, or the depositor's remark. Rows were chosen to be rich in hits. Some 6.1% of all compounds tested hit in one or more screens of this group. Calls follow the shape of the dose curve; as a rule, active = well fitted curve in the direction sought with a large enough effect; inconclusive = small, poorly fitted or top-dose-only effect, or another doubt; inactive = no such curve, though single readings can be large; an effect the other way counts as inactive or inconclusive. Potency is read from the fitted curve at half-maximal effect.

SMILES	S2 tox	HepG2 tox	RORg inh	Gal4-VP16 FLuc	ATXN2 expr inh	TGFb inhibitor
Cc1cccc(NC(=S)NCCc2ccc(S(N)(=O)=O)cc2)c1C	i	4%	-10%	2%	-5%[11.3 µM]	-4%
FC(F)(F)c1cc(NC(=S)Nc2ccc3cc4ccccc4cc3c2)cc(C(F)(F)F)c1	.	.	19%	8%	.	.
NC(CCc1ccccc1)c1csc(Nc2ccc(C(F)(F)F)cn2)n1 (stereo not given)	?	-96%	.	.	?	?
Cc1ccc(NC(=O)CN2C(=O)c3ccccc3Sc3ccc(C(=O)N4CCOCC4)cc32)cc1F	.	0%	.	.	.	1%
CCN1CCCC1CNC(=O)c1ccc2c(c1)N(Cc1ccccc1F)C(=O)c1ccccc1S2(=O)=O (stereo not given)	i	1%	-14%	-9%	-8%	-3%
Cc1cccc(NC(=O)Cn2c(=O)n(Cc3ccccc3)c(=O)c3sc4ccccc4c32)c1	i	-15%	.	.	5%	-35%
Cc1nc(-c2ccc(S(=O)(=O)NCc3ccc(OC(C)C)cc3)cc2)co1	i	-24%	.	.	-12%	-6%
COc1ccc2c(/C=N/Nc3ccc(C(=O)O)cc3)c[nH]c2c1	i	-2%	?	5µM*	24%	20%
N#Cc1c(Nc2ccccc2C(F)(F)F)s[nH]c1=O	i	-53%	14µM*	11µM*	-9%	20µM*
CCSc1nnc(NC(=O)c2ccccn2)s1	.	-39%	2µM*	3.2µM*	?	?
CCCNC(=O)CNC(=O)c1ccccc1OCC(=O)Nc1ccc(Br)cc1	.	2%	.	.	.	-7%
O=C(COc1ccccc1Cl)NC(=S)Nc1ccccc1N1CCCC1	i	-23%	5.6µM*	7.9µM*	-15%	-20%
CC(C)n1c(-c2ccc(N(C)C)cc2)nc2ccccc21	?	-53%	4µM*	20µM*	52%	?
CCC(=O)NS(=O)(=O)c1ccc(-c2c(-c3ccccc3)noc2C)cc1	i	.	.	.	.	.
O=C(Cc1ccccc1)Nc1nnc(-c2ccccc2)o1	i	-5%	1.1µM*	3.5µM*	-5%	3%
CCn1cc(S(=O)(=O)c2ccc(OC)cc2)c(=O)c2cc(F)c(N3CCC(C)CC3)cc21	.	-18%	.	.	.	?
C1=Cc2ccccc2/C1=C\c1ccc2c(c1)OCO2	.	-26%	.	.	.	-10%
COc1cccc(Cn2c(=O)c(-c3cn(C)c4ccccc34)nc3cnc(N4CCNCC4)nc32)c1	.	.	20µM*	?	.	.
CCOC(=O)N1CCN(C(=O)CCCn2c(=S)[nH]c3ccc(Br)cc3c2=O)CC1	?	-3%	13µM*	?	-3%	-3%
O=C(NC(=S)NNC(=O)c1ccco1)c1ccc(F)cc1	i	-1%	11µM*	?	.	-26%
CCN1CCN(c2ccc(Nc3cc(N(C)C(=O)Nc4c(Cl)c(OC)cc(OC)c4Cl)ncn3)cc2)CC1	.	.	.	.	-29%	.
CCC(=O)Nc1cccc2cccnc12	i	-29%	-18%	-12%[10 µM]	.	17%
CC(C)(C)C(=O)COC(=O)c1cc(-c2cccnc2)nc2ccccc12	?	-10%	?	35µM*	-9%	-4%
CNC(=S)N/N=C/c1ccc(N(C)C)cc1	i	6%	1.6µM*	7.1µM*	33%	0%
COc1ccccc1-n1c(-c2ccc(Cl)cc2)c[nH]c1=S	?	-1%	2.8µM*	7.1µM*	.	-7%
SMILES	S2 tox	HepG2 tox	RORg inh	Gal4-VP16 FLuc	ATXN2 expr inh	TGFb inhibitor
COCCNCC(=O)Nc1ccc(C)c(S(=O)(=O)N2CCCCC2)c1	?	1%	12%	0%	-38%	-9%
Cc1c(Cl)cccc1NC(=O)C(=O)NCCc1csc(-c2cccc(F)c2)n1	i	-1%	.	.	-4%	-17%
Cc1[nH]n(-c2ccccc2)c(=O)c1/C=N/N1CCOCC1	i	-14%	-7%	-10%	14%	2%
S=C(NCCC1=CCCCC1)NCc1ccco1	i	0%	7.1µM*	?	25%	5%
c1ccc2nc(-c3nc4ccccc4o3)ccc2c1	i	-80%	-3%	10µM*	?	?
Cc1cccnc1NC(=S)NC(=O)c1cncc(Br)c1	i	-2%	5µM*	?	46%	-24%
CN1CCN(NC(=S)NC(C)(C)CC(C)(C)C)CC1	i	-20%	6.3µM*	18µM*	1%	3%
COc1cc(C(=O)NCCCNc2nc3cc(C)cc(C)c3cc2C#N)cc(OC)c1OC	i	-6%	?	-7%	-3%	1%
O=C(CCCOc1ccccc1)NCCc1nc2ccccc2[nH]1	i	-7%	28%	1%	-15%	-12%
C/C(=N\NC(=S)NCc1ccccc1)c1ccc(Br)cc1	i	-8%	0.28µM*	0.5µM*	24%	-2%
CN(C)c1ccc(CCc2ccnc3ccccc23)cc1	.	-32%	.	.	.	0%
CCC(=O)NC(=S)Nc1cccc(Cl)c1N1CCCC1	?	-12%	1.1µM*	?	-27%	?
COc1ccc(/C=C2\Oc3cc(OCC(N)=O)ccc3C2=O)cc1OC	i	-14%	-44%	?	.	2%
Cc1ccc(C(=O)Nc2ncc(Cc3ccc(F)cc3)s2)o1	?	4%	?	?	54%	13%
O=C(/C=C\c1ccccc1OC(=O)c1ccccc1F)c1cc2ccccc2o1	i	-44%	?	0.32µM*	55%	14µM*
Cc1ccc(NC(=O)CCl)cc1S(=O)(=O)N1CCCCCC1	?	-41%	11µM*	?	?	?
Nc1nonc1-n1nnc(C(=O)N/N=C/C=C/c2ccccc2)c1CSC1=NCCS1	?	14%	1.4µM*	3.2µM*	-12%	?
Cc1ccc(OCC(=O)N/N=C/c2cn(Cc3ccccc3)c3ccccc23)cc1	?	-57%	5µM*	7.1µM*	.	?
COC(=O)c1ccc(OCC(=O)c2ccc(O)cc2O)cc1	i	-29%	0.079µM*	0.89µM*	9%	2%

Assay outcomes from PubChem.
